Drawing on ChEMBL document CHEMBL1961873, “Compounds: GSK PKIS; Assays: Nanosyn kinase panel” (2012), this text covers inhibition for 6 compounds.

The target in experiment [1] is Leukocyte tyrosine kinase receptor (Homo sapiens) (UniProt P29376). To be noted: at 1 µM.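 Further: each value is the mean inhibition of LTK.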
Experiment [2] concerns the target Tyrosine-protein kinase Lyn (Homo sapiens) (UniProt P07948). As to conditions: at 0.1 µM.
Experiment [3] has the same target. As to conditions: at 1 µM.
For experiment [4] the target is unchanged. To be noted: at 0.1 µM. The source holds these as a separate data set.
Experiment [5] shares this target. To be noted: at 1 µM. This is another data set of the same source.
In experiment [6] the target is T1, Tyrosine-protein kinase Mer (Homo sapiens) (UniProt Q12866).
T1 sequence (whole entry): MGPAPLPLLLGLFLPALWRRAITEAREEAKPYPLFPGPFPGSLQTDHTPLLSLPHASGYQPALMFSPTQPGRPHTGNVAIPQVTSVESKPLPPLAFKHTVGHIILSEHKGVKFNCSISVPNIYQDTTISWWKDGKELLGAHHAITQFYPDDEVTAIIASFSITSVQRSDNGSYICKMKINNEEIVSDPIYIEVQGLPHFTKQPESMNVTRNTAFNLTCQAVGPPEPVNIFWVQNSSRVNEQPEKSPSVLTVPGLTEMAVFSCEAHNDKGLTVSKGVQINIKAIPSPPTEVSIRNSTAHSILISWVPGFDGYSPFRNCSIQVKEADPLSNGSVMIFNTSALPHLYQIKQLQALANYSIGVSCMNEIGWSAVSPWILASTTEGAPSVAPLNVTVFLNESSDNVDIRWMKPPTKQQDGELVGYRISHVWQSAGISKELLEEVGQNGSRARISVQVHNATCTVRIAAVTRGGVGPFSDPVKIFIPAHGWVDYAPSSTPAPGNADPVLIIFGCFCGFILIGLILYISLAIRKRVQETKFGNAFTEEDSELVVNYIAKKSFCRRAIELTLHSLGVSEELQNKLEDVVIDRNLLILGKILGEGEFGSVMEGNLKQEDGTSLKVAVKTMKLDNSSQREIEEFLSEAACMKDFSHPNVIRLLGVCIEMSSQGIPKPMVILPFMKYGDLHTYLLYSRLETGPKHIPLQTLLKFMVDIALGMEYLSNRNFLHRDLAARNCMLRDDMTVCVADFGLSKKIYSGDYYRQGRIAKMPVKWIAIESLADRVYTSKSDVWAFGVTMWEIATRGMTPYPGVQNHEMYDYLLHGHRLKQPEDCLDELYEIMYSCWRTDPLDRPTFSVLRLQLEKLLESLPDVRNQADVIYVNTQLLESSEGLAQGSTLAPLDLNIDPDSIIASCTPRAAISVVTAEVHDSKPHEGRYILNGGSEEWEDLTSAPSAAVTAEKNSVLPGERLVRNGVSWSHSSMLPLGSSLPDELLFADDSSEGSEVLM
To be noted: at 0.1 µM.

Experiment [7] concerns the target T1, Tyrosine-protein kinase Mer (Homo sapiens). To be noted: at 1 µM.
For experiment [8], the target named is Hepatocyte growth factor receptor (Homo sapiens) (UniProt P08581). As to conditions: at 0.1 µM.
Sequence of Hepatocyte growth factor receptor (Homo sapiens) (P08581 whole entry): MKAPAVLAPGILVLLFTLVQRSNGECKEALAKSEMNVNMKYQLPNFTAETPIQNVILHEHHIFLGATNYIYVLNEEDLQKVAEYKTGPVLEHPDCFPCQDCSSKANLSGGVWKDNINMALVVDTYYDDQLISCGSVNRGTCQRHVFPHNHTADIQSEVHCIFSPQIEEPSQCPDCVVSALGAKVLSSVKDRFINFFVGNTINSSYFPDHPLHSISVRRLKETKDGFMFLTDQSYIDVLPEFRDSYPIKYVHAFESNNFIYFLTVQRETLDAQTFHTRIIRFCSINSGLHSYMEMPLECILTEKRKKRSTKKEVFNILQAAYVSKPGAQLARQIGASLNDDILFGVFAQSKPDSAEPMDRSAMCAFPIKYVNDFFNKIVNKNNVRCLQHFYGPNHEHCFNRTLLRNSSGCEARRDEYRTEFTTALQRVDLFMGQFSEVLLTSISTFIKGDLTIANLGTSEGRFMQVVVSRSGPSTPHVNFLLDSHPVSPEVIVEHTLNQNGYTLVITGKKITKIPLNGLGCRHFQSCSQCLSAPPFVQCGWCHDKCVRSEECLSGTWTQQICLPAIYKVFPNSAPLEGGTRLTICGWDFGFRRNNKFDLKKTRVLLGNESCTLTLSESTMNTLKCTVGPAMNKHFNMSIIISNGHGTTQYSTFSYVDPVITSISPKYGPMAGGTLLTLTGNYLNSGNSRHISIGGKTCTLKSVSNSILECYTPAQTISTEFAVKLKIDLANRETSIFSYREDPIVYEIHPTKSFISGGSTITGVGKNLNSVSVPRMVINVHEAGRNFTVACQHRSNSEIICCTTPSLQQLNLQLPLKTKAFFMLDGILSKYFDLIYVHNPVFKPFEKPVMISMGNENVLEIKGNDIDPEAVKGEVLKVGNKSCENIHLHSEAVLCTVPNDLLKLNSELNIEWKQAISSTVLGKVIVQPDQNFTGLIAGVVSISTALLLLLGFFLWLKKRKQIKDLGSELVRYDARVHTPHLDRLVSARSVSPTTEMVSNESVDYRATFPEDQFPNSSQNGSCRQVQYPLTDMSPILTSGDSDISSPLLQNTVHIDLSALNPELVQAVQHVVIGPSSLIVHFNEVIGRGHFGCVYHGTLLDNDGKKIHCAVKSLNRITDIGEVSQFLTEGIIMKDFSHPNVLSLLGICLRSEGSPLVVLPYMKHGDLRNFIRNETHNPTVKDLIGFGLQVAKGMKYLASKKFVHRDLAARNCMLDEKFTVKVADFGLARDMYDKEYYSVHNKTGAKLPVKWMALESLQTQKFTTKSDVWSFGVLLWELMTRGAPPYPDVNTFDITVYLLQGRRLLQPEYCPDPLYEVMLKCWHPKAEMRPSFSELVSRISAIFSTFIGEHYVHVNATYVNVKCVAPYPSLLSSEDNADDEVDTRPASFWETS
For experiment [9] the target is unchanged. As to conditions: at 1 µM.
Experiment [10] addresses T2, Muscle, skeletal receptor tyrosine-protein kinase (Homo sapiens) (UniProt O15146).
T2 sequence (whole entry): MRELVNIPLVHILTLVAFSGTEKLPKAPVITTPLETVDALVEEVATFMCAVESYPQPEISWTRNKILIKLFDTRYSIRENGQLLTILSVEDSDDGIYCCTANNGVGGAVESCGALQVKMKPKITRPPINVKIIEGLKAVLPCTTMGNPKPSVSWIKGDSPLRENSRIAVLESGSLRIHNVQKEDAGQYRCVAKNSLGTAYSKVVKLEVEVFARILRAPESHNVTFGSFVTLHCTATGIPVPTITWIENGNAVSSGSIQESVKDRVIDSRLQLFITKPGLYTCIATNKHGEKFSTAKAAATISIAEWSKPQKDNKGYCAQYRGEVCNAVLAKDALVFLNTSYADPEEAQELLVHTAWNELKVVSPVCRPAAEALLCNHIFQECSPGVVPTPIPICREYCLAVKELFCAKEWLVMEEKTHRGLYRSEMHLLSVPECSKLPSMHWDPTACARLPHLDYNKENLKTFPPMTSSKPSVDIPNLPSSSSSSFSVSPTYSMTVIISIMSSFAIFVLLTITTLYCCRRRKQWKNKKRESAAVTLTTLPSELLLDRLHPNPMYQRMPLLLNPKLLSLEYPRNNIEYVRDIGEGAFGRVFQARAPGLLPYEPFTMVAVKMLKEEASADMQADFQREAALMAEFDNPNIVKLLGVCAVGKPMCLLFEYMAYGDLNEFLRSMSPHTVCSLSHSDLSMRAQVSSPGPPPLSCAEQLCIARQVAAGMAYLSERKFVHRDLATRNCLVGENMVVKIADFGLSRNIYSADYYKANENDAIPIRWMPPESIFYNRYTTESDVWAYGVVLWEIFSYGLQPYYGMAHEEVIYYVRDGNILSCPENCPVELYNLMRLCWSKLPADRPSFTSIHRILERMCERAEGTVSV
As to conditions: at 0.1 µM.

Experiment [11] has as its target T2, Muscle, skeletal receptor tyrosine-protein kinase (Homo sapiens). To be noted: at 1 µM.
Experiment [12] has as its target Platelet-derived growth factor receptor alpha (Homo sapiens) (UniProt P16234). As to conditions: at 0.1 µM.
The target is the same in experiment [13]. To be noted: at 1 µM.
Experiment [14] deals with Platelet-derived growth factor receptor alpha (Homo sapiens), P16234 [D842V]. As to conditions: at 0.1 µM.
Sequence of Platelet-derived growth factor receptor alpha (Homo sapiens), P16234 [D842V] (P16234 whole entry D842V): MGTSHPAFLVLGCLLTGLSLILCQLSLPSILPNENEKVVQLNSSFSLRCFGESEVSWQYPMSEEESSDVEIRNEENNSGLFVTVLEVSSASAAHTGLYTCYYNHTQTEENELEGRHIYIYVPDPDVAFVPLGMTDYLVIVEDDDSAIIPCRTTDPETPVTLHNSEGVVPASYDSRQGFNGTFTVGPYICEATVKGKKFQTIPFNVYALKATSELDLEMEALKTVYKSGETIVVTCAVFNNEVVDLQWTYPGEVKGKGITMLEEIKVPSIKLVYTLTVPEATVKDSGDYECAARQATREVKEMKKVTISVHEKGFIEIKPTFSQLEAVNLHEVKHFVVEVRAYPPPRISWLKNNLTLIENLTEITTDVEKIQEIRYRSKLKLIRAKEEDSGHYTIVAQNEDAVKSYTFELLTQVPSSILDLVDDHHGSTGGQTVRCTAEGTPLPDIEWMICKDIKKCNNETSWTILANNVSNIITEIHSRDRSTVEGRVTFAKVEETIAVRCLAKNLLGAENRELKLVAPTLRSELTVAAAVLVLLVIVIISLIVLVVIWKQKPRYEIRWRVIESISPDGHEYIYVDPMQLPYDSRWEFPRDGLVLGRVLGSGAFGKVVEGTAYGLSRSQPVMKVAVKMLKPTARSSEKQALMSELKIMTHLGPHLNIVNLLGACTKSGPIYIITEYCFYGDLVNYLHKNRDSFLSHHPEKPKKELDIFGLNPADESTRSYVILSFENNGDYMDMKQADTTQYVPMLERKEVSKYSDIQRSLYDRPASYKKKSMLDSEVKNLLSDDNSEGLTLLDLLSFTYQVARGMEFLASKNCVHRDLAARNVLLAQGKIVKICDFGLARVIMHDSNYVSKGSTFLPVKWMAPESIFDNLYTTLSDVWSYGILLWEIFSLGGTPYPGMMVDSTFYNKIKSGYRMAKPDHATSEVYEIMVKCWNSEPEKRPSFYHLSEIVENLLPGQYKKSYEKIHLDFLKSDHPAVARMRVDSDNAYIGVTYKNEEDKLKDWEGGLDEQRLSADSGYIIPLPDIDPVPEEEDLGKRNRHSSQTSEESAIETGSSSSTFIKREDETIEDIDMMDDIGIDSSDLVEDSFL
For experiment [15] the test system is unchanged. To be noted: at 1 µM.
For experiment [16], the system named is Platelet-derived growth factor receptor alpha (Homo sapiens), P16234 [T674I]. To be noted: at 0.1 µM.
Experiment [17] shares this test system. To be noted: at 1 µM.
Experiment [18] concerns Platelet-derived growth factor receptor alpha (Homo sapiens), P16234 [V561D]. As to conditions: at 0.1 µM.
For experiment [19] the test system is unchanged. As to conditions: at 1 µM.
In experiment [20] the target is Platelet-derived growth factor receptor beta (Homo sapiens) (UniProt P09619). As to conditions: at 0.1 µM.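 Further: reported value is the mean percent inhibition of the kinase.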
Sequence of Platelet-derived growth factor receptor beta (Homo sapiens) (P09619 whole entry): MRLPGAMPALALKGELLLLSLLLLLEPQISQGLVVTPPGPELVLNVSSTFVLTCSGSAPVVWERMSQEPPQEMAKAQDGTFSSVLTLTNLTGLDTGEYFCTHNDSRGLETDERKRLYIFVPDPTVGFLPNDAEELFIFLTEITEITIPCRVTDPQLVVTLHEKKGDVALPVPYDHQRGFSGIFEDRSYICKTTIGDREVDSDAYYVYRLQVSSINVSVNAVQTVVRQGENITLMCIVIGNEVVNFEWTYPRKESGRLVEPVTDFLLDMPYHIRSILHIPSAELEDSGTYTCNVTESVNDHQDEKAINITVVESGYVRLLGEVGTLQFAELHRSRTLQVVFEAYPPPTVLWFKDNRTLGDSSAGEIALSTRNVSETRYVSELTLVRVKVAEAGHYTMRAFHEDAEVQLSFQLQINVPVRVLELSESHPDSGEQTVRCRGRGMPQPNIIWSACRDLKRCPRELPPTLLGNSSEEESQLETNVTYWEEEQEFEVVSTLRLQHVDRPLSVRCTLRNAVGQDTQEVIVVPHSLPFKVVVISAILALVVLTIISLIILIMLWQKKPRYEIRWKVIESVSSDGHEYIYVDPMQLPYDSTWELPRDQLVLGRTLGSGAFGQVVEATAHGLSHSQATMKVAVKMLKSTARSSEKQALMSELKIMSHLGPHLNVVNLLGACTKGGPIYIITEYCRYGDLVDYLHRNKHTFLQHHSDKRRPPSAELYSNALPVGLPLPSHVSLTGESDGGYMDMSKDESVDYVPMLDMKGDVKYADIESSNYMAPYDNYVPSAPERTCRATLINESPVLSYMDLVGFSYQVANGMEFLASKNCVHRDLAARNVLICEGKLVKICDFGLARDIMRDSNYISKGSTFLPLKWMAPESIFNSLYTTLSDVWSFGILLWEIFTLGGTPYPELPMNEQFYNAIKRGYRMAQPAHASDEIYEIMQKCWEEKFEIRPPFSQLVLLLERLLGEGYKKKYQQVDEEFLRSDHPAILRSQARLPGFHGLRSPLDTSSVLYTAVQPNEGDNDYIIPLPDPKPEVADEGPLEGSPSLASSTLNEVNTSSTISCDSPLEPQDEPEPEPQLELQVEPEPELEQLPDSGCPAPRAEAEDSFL

Sequence of Tyrosine-protein kinase Lyn (Homo sapiens) (P07948 2-512 limits assumed): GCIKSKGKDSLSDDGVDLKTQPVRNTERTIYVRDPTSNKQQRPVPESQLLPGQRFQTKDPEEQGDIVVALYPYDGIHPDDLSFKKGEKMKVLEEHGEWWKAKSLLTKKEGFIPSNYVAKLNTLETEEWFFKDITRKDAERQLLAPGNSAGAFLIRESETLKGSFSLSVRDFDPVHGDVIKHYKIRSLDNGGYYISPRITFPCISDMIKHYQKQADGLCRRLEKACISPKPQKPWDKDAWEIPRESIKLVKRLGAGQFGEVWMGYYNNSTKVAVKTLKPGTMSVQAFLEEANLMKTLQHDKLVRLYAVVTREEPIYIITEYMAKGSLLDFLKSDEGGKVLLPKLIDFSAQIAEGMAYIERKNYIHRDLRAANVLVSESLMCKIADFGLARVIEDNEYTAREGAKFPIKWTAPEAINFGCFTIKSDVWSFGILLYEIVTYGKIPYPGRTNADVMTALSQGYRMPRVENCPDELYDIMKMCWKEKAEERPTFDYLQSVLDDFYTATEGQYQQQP
Sequence of Leukocyte tyrosine kinase receptor (Homo sapiens) (P29376 whole entry): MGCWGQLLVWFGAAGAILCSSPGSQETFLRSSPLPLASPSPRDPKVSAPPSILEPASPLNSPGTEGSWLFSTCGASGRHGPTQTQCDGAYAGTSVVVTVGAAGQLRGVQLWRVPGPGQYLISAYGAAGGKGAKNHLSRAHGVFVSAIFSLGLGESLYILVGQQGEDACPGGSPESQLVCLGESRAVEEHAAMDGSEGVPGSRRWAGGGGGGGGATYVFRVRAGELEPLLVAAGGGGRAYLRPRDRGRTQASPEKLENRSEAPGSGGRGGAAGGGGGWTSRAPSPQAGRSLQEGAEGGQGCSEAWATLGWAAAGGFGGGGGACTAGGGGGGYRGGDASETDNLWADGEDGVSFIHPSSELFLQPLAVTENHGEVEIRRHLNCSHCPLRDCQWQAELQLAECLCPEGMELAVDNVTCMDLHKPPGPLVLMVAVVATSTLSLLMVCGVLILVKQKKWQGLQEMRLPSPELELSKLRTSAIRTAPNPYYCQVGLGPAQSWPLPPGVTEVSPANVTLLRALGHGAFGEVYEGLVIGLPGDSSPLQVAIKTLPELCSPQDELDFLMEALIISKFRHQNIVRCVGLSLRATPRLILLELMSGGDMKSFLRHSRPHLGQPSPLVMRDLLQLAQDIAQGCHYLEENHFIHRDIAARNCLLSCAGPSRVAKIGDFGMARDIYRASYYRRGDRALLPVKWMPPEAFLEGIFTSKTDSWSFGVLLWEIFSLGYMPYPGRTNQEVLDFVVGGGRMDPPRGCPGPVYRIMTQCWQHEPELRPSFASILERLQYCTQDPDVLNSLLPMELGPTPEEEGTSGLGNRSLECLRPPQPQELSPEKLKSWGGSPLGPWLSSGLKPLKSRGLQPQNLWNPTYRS

`COC(=O)c1ccc2c(c1)C(=Cc1cc(Br)c(O)c(Br)c1)C(=O)N2`: the inhibition (commonly the drop in the measured response relative to a control, in per cent) is 34% in experiment [1]; 3.81% in experiment [2]; 17.1% in experiment [3]; 2.84% in [4]; 12.9% in [5]; 1.09% in [6]. Besides, the inhibition in [7] turned out to be 2.17%; in experiment [8], 2.4%; in experiment [9] it was 8.25%; in experiment [10], 3%; in experiment [11], 8.06%; in experiment [12] it was 5.39%. The inhibition in [13] was 16.1%; in experiment [14], 2.33%; in [15], 12.2%; in experiment [16], 1.96%; in experiment [17], 3.91%; in experiment [18], 4.32%. For the same compound, the results for the inhibition in [19] and in [20] were 12.3% and 1.55%, respectively.
`c1ccc(Cc2nc3ccc(Nc4ncnc5ccccc45)cc3[nH]2)cc1`: the inhibition in experiment [1] turned out to be 2.52%; in experiment [2], 5.18%; in experiment [3] it was 10.3%; in experiment [4], 2.45%; in experiment [5], 8.65%; in experiment [6], 0.72%. The inhibition in [7] was 1.74%; in [8], 4.71%; in experiment [9], 7.9%; in [10], 3.14%; in experiment [11], 3.78%; in experiment [12], 8.25%. For the same compound, the inhibition in [13] is 17%; in experiment [14] it was -0.75%; in experiment [15], 1%; in experiment [16], 3.02%; in experiment [17], 5.74%; in experiment [18], 3.34%. For the same compound, the inhibition in [19] was found to be 12.9%; in [20], 4.81%.
`COc1cc2ncnc(Nc3ccc(C)c(O)c3)c2cc1OC`: the inhibition in [1] was 24.8%; in experiment [2] it was 39.7%; in [3] it was 83.9%; in experiment [4], 32.6%; in experiment [5] it was 80.8%; in experiment [6] it was 2.64%. Besides, the inhibition was determined as 4.97% in [7]; 1.61% in [8]; 9.16% in experiment [9]; 0.51% in [10]; 7.42% in experiment [11]; 85.7% in [12]. Moreover, the inhibition in experiment [13] was determined as 93.9%; in [14] it was 94.2%; in experiment [15], 98%; in [16] it was 6.7%; in experiment [17] it was 16.9%; in [18] it was 89.4%. Moreover, the results for the inhibition in experiment [19] and in [20] were 97.8% and 33.2%, respectively.
For `COc1cc2ncn(-c3cc(OCc4ccccc4S(C)(=O)=O)c(C#N)s3)c2cc1OC`, the inhibition in [1] was found to be 7.89%; in experiment [2], 20.4%; in experiment [3], 65.6%; in [4] it was 15.1%; in [5] it was 60.9%; in [6], 35.4%. In addition, the inhibition stood at 77.1% in experiment [7]; 5.94% in experiment [8]; 15.6% in experiment [9]; 13.2% in [10]; 50.6% in experiment [11]; 59.9% in experiment [12]. Also, the inhibition in experiment [13] amounted to 81.6%; in experiment [14], 47.5%; in experiment [15], 88%; in experiment [16], 7.95%; in experiment [17] it was 36.1%; in experiment [18], 47.3%. Besides, the inhibition in [19] was 87.8%; in experiment [20], 45.3%.
On to `NS(=O)(=O)c1cccc(Nc2cc(-c3ccc(F)cc3)n[nH]2)c1`, for which the inhibition in [1] was determined as 4.08%; in [2], 5.86%; in experiment [3], 10.7%; in [4] it was 3.31%; in experiment [5], 8.61%; in experiment [6], 1.94%. For the same compound, the inhibition in [7] was found to be 2.95%; in experiment [8] it was 9.61%; in [9] it was 4.41%; in experiment [10] it was 3.78%; in experiment [11], 13.7%; in experiment [12], 12.7%. For the same compound, the inhibition stood at 36.1% in experiment [13]; 3.21% in experiment [14]; 16.6% in experiment [15]; 9.3% in experiment [16]; 43% in experiment [17]; 29.1% in experiment [18]. In addition, the inhibition in [19] is 50.8%; in [20] it was 12.7%.
Regarding `CCCN1CCCC(c2ccc(Nc3nc(Nc4cc(F)ccc4C(N)=O)c4cc[nH]c4n3)c(OC)c2)C1` (stereo not given), the inhibition in experiment [1] was 95.5%; in experiment [2] it was 7.48%; in experiment [3], 7.83%; in [4], 3.89%; in experiment [5], 4.64%; in experiment [6], 3.05%. For the same compound, the inhibition in experiment [7] came out at 14.1%; in experiment [8], 2.96%; in experiment [9], 20.6%; in [10], 3.6%; in [11], 12.2%; in [12], 10.1%. In addition, the inhibition was determined as 38.3% in experiment [13]; 8.12% in experiment [14]; 39.9% in experiment [15]; 5.49% in experiment [16]; 8.24% in experiment [17]; 6.86% in experiment [18]. The inhibition in [19] was found to be 33.1%; in experiment [20], 6.16%.
